Assay: NFkB reporter suppression in cystic fibrosis bronchial cells – cell-based, uHTS hits, panel, cytotoxicity readout, dose response (AID 624344)
Settings: CF bronchial epithelial cells, PAF-induced NFkB reporter inhibition, with PAF, run 2; at 79 µM (top of the series) unless noted

Compound	inhibition
CCOc1ccccc1NC(=S)Nc1ccc2cn[nH]c2c1	114%
Cc1ccc(-c2n[nH]c(=S)n2/N=C/c2ccncc2)cc1	96%
Cc1nc(N)c(C#N)c(-c2cccnc2)c1-c1ccccc1	80%
FC(F)(F)c1nnc2c(Sc3ccccc3)nc3ccccc3n12	88.4%
FC(F)Sc1ccc(NC(=S)NCC2CCCCC2)cc1	112%
Cc1ccc(S(=O)(=O)Nc2cccc3ncccc23)s1	97%
Cc1ccc(N(C)C(=O)c2cc(S(=O)(=O)N3CCCCC3)c[nH]2)cc1	79%
CS(=O)(=O)c1ccc2nc(NC(=O)Nc3cccc(Cl)c3)sc2c1	83.9%
COc1ccc(-n2c(C)cc3cc(OC(C)=O)ccc32)cc1	70.9%
Cc1ccc(-c2cc(C(=O)N/N=C/c3c(C)nn(-c4ccccc4)c3C)[nH]n2)cc1	88.3%
CCC(=O)Nc1nc(C)c(-c2csc(Nc3cccc(O)c3)n2)s1	104%
Cc1c(C(=O)OCC(C)C)[nH]c2c1C(=O)CC(c1ccco1)C2 (stereo not given)	61.5%
Cc1ccc(Nc2nc3nonc3[nH]c2=O)cc1Cl	104%
O=C(/C=C/c1cccs1)Nc1cccc(NC(=O)/C=C/c2cccs2)n1	96.4%
Cc1ccc(N=Cc2cc3c(cc2O)OC(N)=C(C#N)C3c2ccccc2)cc1 (stereo not given)	60.7%
CCOc1cc2c(cc1O)C(=NOC)CC1C2CCC2(C)C(O)CCC12 (stereo not given)	94.3%
Cc1ncc(CO)c2c1Oc1nc(-c3ccccc3F)nc(SCC(=O)N(C)c3ccccc3)c1C2	102%
Cc1ccc(NC(=O)c2nc[nH]c2C(=O)NCCCNC(=O)c2[nH]cnc2C(=O)Nc2ccc(C)cc2)cc1	95.2%
CC(=O)N1CC(=O)N=C1SCC(=O)Nc1nc(C)c(-c2ccccc2)s1	73.4%
Cc1cccc(NC(=O)c2nc[nH]c2C(=O)NCCCNC(=O)c2[nH]cnc2C(=O)Nc2cccc(C)c2)c1	75.5%

Compound	inhibition
CC(C)[C@H](CO)Nc1nc(NCc2ccc(S(N)(=O)=O)cc2)c2ncn(C(C)C)c2n1	110%
CCCN(CC)c1ncnc2[nH]ncc12	108%
CCN(CC)CCN(C(=O)CCS(=O)(=O)c1ccccc1)c1nc2c(C)cc(C)cc2s1	115%
O=C(Oc1cc2oc(=O)cc(-c3ccccc3)c2cc1Cl)C1CCCCC1	105%
Cc1ccc2c(c1)C(=O)C(=O)N2Cc1ccc(C(F)(F)F)cc1	100%
NC1(C(=O)O)CSSC1	103%
COc1ccc(NC(=O)Cn2ncn3nc(-c4ccc(OC)cc4)cc3c2=O)cc1	107%
O=C(NCCN1CCN(c2ccccc2)CC1)c1cccc(Br)c1	73.9%
O=C(c1ccc(O)c(Br)c1)c1cc(Br)ccc1O	109%
N=C1N(c2ccccc2)C(=S)C(=Nc2ccccc2)N1c1ccccc1	103%
C=Cc1ccc(CC2(C)C(=O)Nc3ccc(-c4cccnc4)cc32)cc1 (stereo not given)	102%
COc1cc(CN(C)c2ccc(S(=O)(=O)N3CCCC3)cn2)ccc1OC(F)F	98.6%
c1csc(CNc2ncnc3ccc(-c4ccoc4)cc23)c1	116%
COc1cc(NC(=O)c2cc3ccccc3cc2OC)ccc1NC(=O)c1cccs1	107%
Cc1cccc(NC(=O)c2cc(-c3ccc(C)s3)nc3ccccc23)n1	95.4%
CCCn1c(-c2nonc2N)nc2ccccc21	95.5%
C#CCN(C[C@@H]1[C@@H](OC(=O)NCc2ccco2)[C@@H](OC(=O)NCc2ccco2)Cn2c(=O)ccc(=O)n21)S(=O)(=O)c1ccc(C)cc1	111%
C=CCSc1nc2ccccc2n1C(=O)/C=C/c1ccc(OC)c(OC)c1	102%
CCN1CCN(Cc2ccc(NC(=O)c3ccc(C)c(NC(=O)c4csc(-c5ccncc5)n4)c3)cc2C(F)(F)F)CC1	101%
Cc1cc(C)c2nc(C(F)(F)F)c(C#N)c(N)c2c1	90.1%

From PubChem BioAssay
